Test [1] can be described thus: qHTS Assay for Lipid Storage Modulators (AID 1519). On activity change, negative = inhibition: on the % scale 0 is the no-effect control and ±100 the full control effect. To be noted: Drosophila S3 cells, BODIPY lipid droplet/cell ratio, laser cytometry, cells loaded with oleic acid. Summed up: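 Cells seeded at 5,000 per well were treated with compounds over a concentration series and loaded with oleic acid (400 uM, as added). Lipid droplet fluorescence (488 nm excitation, 500-530 nm channel) was read by laser-scanning cytometry and normalized to 20 uM Triacsin C.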

Test [2] in a line: Validation of Assay for Modulators of Lamin A Splicing (AID 1459; active means well fitted curve in the direction sought with a large enough effect in the signal ratio; the % refers to the signal ratio;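 further: cells exposed to compound for two days before reading; 0% is about no effect; ratio rise marks activators and ratio drop marks inhibitors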). To be noted: Lamin A splicing dual RFP/GFP fluorescence reporter; series mostly up to 9.22 µM. Put shortly: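 Dual-reporter HeLa S3 line (lamin A-EGFP minigene, DsRed2) treated with compounds 48 hrs, 0.5% DMSO final. Endpoint: EGFP/DsRed2 total intensity ratio from laser-scanning microplate cytometry.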
In test [3] the target is DNA repair nuclease/redox regulator APEX1 (Homo sapiens) (UniProt P27695). The test can be described thus: qHTS Validation Assay for Inhibitors of the Human Apurinic/apyrimidinic Endonuclease 1 (APE1) (AID 1705; active means well fitted curve in the direction sought with a large enough effect; an effect the other way counts as inactive or inconclusive; further: potency means the concentration at half of the fitted maximal effect;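 on activity change, negative = inhibition: TAMRA fluorescence gain over two minutes as APE1 cuts a quenched THF abasic duplex; on the % scale 0 is the no-effect control and ±100 the full control effect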). To be noted: purified APE1 endonuclease activity, fluorescence, titration; series mostly up to 57.1 µM. Put shortly:
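Substrate: 50 nM final fluorophore/quencher THF-abasic duplex. Enzyme preincubated with compounds 15 min, RT. Progress derived from fluorescence difference, third minus first kinetic read.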
For orientation: Quantitative high-throughput screening tests each substance at several concentrations.

The nature of test [4]: Counterscreen for APE1 Inhibitors: Fluorescent Dye Displacement Validation Assay (AID 1707; active means well fitted curve in the direction sought with a large enough effect; an effect the other way counts as inactive or inconclusive;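 further: plate controls were ThO with dsDNA and no compound for no effect and ThO without dsDNA for full effect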). Particulars: fluorescent dye displacement from DNA; series mostly up to 57.1 µM. Put shortly:
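Loss of Thiazole Orange fluorescence marks promiscuous DNA binders. The dye (250 nM) is mixed with 50 nM abasic-site dsDNA in pH7.5 Tris buffer containing MgCl2, then compounds are added and emission is read once.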

In test [5] the target is Endonuclease 4 (Escherichia coli (strain K12)) (UniProt P0A6C1). The test can be described thus: Counterscreen for APE1 Inhibitors: qHTS Validation Assay for Inhibitors of Endonuclease IV (AID 1708; active means well fitted curve in the direction sought with a large enough effect; an effect the other way counts as inactive or inconclusive; further: on the % scale 0 is the no-effect control and ±100 the full control effect). Particulars: E. coli endonuclease IV, DNA cleavage fluorescence; series mostly up to 57.1 µM. Summed up: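 Incision of a double-stranded 50 nM TAMRA/BHQ-2 abasic substrate was followed kinetically (525/598 nm, reads every 60 s) after 15 min enzyme–compound preincubation with 2 nM EndoIV in pH 7.5 Tris buffer with MgCl2, DTT and Tween-20; concentration-response format.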
On the technique in general: Counterscreens check selectivity or assay interference.

A short description of test [6]: qHTS for differential inhibitors of proliferation of Plasmodium falciparum line 7G8 (AID 1815; active means well fitted curve in the direction sought with a large enough effect; an effect the other way counts as inactive or inconclusive;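 further: parasite growth measured after three days of incubation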; further: potency means the concentration at half of the fitted maximal effect;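 on activity change, negative = inhibition: plate controls were vehicle wells for no effect and reference inhibitor wells for full effect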). Particulars: Plasmodium falciparum 7G8 proliferation inhibition; series mostly up to 28.7 µM.
Test [7] is described as follows: qHTS for differential inhibitors of proliferation of Plasmodium falciparum line GB4 (AID 1816; active means well fitted curve in the direction sought with a large enough effect; an effect the other way counts as inactive or inconclusive;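 further: potency means the concentration at half of the fitted maximal effect; parasite growth measured after 72 h incubation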). Particulars: Potency: Plasmodium falciparum GB4 proliferation inhibition; series mostly up to 28.7 µM.
The nature of test [8]: qHTS for differential inhibitors of proliferation of Plasmodium falciparum line 3D7 (AID 1876; active means well fitted curve in the direction sought with a large enough effect; an effect the other way counts as inactive or inconclusive; further: potency means the concentration at half of the fitted maximal effect). Particulars: P. falciparum 3D7 proliferation inhibition; series mostly up to 28.7 µM.
The target of test [9] is Alpha-galactosidase A (Homo sapiens) (UniProt P06280). In words: Counterscreen for Glucocerebrosidase Inhibitors: qHTS Assay for Human alpha-Galactosidase at pH 4.5 (AID 992; active means well fitted curve in the direction sought with a large enough effect; an effect the other way counts as inactive or inconclusive; further: 0% is about no effect). Particulars: purified enzyme, fluorogenic substrate; series mostly up to 76.9 µM. Put shortly:
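Each compound is preincubated briefly with 2 nM enzyme before substrate addition (80 uM); plates then sit 20 min at ambient temperature, are quenched with 1M NaOH/1M glycine, and read fluorometrically.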

In test [10] the target is alpha-glucosidase (Oryza sativa, rice) (UniProt Q653V4). The test can be described thus: Counterscreen for Glucocerebrosidase Inhibitors: qHTS Assay for Rice alpha-Glucosidase at pH 5.0 (AID 997; active means well fitted curve in the direction sought with a large enough effect; an effect the other way counts as inactive or inconclusive;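 further: 0% = full activity with enzyme and -100% = basal without enzyme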). To be noted: rice alpha-glucosidase enzyme activity; series mostly up to 76.9 µM. Put shortly:
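Endpoint fluorogenic assay at pH 5.0: compounds (0.7 nM to 77 uM) titrated against 4 nM rice enzyme and 400 uM 4-MU-alpha-glucoside for 20 min at room temperature; NaOH/glycine stop, read ex 365/em 440 nm, Hill-fitted AC50.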

Setting [11] is: measured here: cell count channel max response.
The mark [12] stands for this setting: measured here: lipid channel max response.

SMILES strings stand for the structures. Several values for one entry are separate records, joined by “and”; a condition that tells them apart may be missing. Identical values can stand only once. Records with an inconclusive call do not appear. Activity calls are given as the source filed them. Unless noted, the call rests on the fitted dose curve.

DNA repair nuclease/redox regulator APEX1 (Homo sapiens), sequence (P27695 whole entry, looked up): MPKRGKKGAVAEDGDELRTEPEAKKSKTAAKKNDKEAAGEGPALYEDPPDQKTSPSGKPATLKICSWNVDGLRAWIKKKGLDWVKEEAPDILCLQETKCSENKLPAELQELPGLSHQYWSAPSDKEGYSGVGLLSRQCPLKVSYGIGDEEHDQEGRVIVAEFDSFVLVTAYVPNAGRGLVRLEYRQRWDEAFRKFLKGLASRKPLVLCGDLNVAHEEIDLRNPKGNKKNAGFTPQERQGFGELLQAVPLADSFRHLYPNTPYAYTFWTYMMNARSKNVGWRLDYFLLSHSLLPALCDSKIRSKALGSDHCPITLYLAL
Alpha-galactosidase A (Homo sapiens), sequence (P06280 whole entry, looked up): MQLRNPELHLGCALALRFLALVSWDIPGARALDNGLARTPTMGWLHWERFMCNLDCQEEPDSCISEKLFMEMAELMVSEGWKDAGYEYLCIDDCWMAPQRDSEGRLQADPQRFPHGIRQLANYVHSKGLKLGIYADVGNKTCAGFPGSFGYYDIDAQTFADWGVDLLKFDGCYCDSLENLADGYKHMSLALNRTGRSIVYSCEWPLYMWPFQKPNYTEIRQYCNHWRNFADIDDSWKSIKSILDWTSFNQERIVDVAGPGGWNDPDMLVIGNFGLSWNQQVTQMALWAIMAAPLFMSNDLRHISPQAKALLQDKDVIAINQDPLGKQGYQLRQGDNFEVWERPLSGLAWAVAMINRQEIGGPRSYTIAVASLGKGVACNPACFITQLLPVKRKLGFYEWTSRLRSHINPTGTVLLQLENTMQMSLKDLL

Regarding `CCCCCCCCCCCCCCCCOP(=O)([O-])OCC[N+](C)(C)C`, the activity change, negative = inhibition in test [1] (at 57.5 µM (top of the series)) was 6.36% (inactive). For the same molecule, the max response in test [1] (setting [11]) came out at 14.5%; in test [1] (setting [12]), 23.7%.

Consider `CN1C2CCC1CC(OC(=O)c1c[nH]c3ccccc13)C2` (stereo not drawn), for which the molecule was called inactive in [2], in test [4] and in test [5]. The activity change, negative = inhibition in [1] (at 57.5 µM (top of the series)) is 1.19% (inactive). Moreover, the max response is 10.2% in [1] (setting [11]) and 11.1% in [1] (setting [12]). The Potency in test [3] is 39.8 µM (active); in [6] it was 7.08 µM (active); in test [7] it was 11.2 µM (active); in test [8], 10 µM (active).

Consider `CC(C)N=C(N)/N=C(\N)Nc1ccc(Cl)cc1`, for which, in test [1] (at 25.7 µM (top of the series)), the activity change, negative = inhibition is -2.29% (inactive). For the same molecule, the max response in [1] (setting [11]) was -10.3%; in test [1] (setting [12]) it was -11.8%.

For `Nc1cc(Cl)c(NC2=NCCN2)c(Cl)c1`, the result in test [9], in test [10], in [2] and in test [4] was inactive. The Potency entry in test [3], in test [6] and in [8] was “inactive” in each case.

Consider `CCn1cc(C(=O)O)c(=O)c2cnc(N3CCCC3)nc21`, for which the activity change, negative = inhibition in [1] (at 25.7 µM (top of the series)) is -3.05% (inactive). Moreover, the max response was -11.9% in test [1] (setting [11]) and -16.2% in [1] (setting [12]).

Take `COc1ccc(CCN2CCC(Nc3nc4ccccc4n3Cc3ccc(F)cc3)CC2)cc1`: the figures for the activity change, negative = inhibition in test [1] (at 25.7 µM (top of the series)) and in test [1] (at 57.5 µM (top of the series)) were -7.48% (inactive) and 12.8% (inactive), respectively. The max response in [1] (setting [11]) was -13.7% and 8.29%; in test [1] (setting [12]), -24.1% and 21%.

Turning to `CCCC(=O)Nc1ccc(OCC(O)CNC(C)C)c(C(C)=O)c1` (stereo not drawn), the activity change, negative = inhibition in [1] (at 57.5 µM (top of the series)) is 5.02% (inactive). The max response in test [1] (setting [11]) came to 16.7%; in test [1] (setting [12]) it was 24.3%.

Turning to `C[C@@H](CN(C)C)CN1c2ccccc2Sc2ccccc21`, the activity change, negative = inhibition in test [1] (at 25.7 µM (top of the series)) is -1.55% (inactive). For the same molecule, the values for the max response in test [1] (setting [11]) and in [1] (setting [12]) were -4.09% and -6.89%, respectively.

With `Nc1nc2ncc(CNc3ccc(C(=O)N[C@@H](CCC(=O)O)C(=O)O)cc3)nc2c(=O)[nH]1`, the activity change, negative = inhibition is -2.19% (inactive) in [1] (at 25.7 µM (top of the series)) and 8.45% (inactive) in test [1] (at 57.5 µM (top of the series)). Further, the max response in test [1] (setting [11]) was -7.62% and 6.6%; in test [1] (setting [12]), -8.4% and 15.7%.

For `O=C(COc1ccc(Cl)cc1)N1CCN(Cc2ccc3c(c2)OCO3)CC1`, the activity change, negative = inhibition in test [1] (at 25.7 µM (top of the series)) was 1.24% (inactive). In addition, the max response in test [1] (setting [11]) is -6.27%; in [1] (setting [12]), -4.72%.

For `NCCCC[C@H](N[C@@H](CCc1ccccc1)C(=O)O)C(=O)N1CCC[C@H]1C(=O)O`, the activity change, negative = inhibition in test [1] (at 25.7 µM (top of the series)) was 0.781% (inactive). For the same molecule, the results for the max response in [1] (setting [11]) and in [1] (setting [12]) were 1.7% and 0.636%, respectively.

In the case of `Cc1ccnc(NS(=O)(=O)c2ccc(N)cc2)n1`, the activity change, negative = inhibition in [1] (at 25.7 µM (top of the series)) is 2.4% (inactive); in test [1] (at 57.5 µM (top of the series)) it was 7.92% (inactive). For the same molecule, the max response was -11% and -0.764% in test [1] (setting [11]); -8.59% and 9.99% in [1] (setting [12]).

For the molecule `CC(Cc1cccc(C(F)(F)F)c1)NCCOC(=O)c1ccccc1` (stereo not drawn), the activity change, negative = inhibition in [1] (at 57.5 µM (top of the series)) was -1.3% (inactive). Further, the max response in test [1] (setting [11]) is -3.51%; in test [1] (setting [12]), -2.7%.

As for `CC[N+](CC)(CCNC(=O)C(=O)NCC[N+](CC)(CC)Cc1ccccc1Cl)Cc1ccccc1Cl`, in test [1] (at 57.5 µM (top of the series)), the activity change, negative = inhibition was 1.97% (inactive). The max response was -14% in test [1] (setting [11]) and -12.6% in test [1] (setting [12]).

As to `CN1CCC(=C2c3ccccc3Sc3ccccc32)CC1`, the activity change, negative = inhibition was -2.77% (inactive) in test [1] (at 25.7 µM (top of the series)) and 13.8% (inactive) in [1] (at 57.5 µM (top of the series)). Moreover, the max response in test [1] (setting [11]) was 3.5% and 5.85%; in test [1] (setting [12]), -0.527% and 23.3%.

As for `CN1CCN(C(c2ccccc2)c2ccccc2)CC1`, the results for the activity change, negative = inhibition in [1] (at 25.7 µM (top of the series)) and in test [1] (at 57.5 µM (top of the series)) were -2.7% (inactive) and 7.26% (inactive), respectively. Moreover, the max response in test [1] (setting [11]) is -1.91% and 18%; in [1] (setting [12]) it was -3.01% and 29.7%.

Take `CN(C)CC/C=C1\c2ccccc2Sc2ccc(Cl)cc21`: the activity change, negative = inhibition in test [1] (at 25.7 µM (top of the series)) is -2% (inactive); in test [1] (at 57.5 µM (top of the series)) it was 8.38% (inactive). Also, the max response in [1] (setting [11]) is -15.8% and 5.25%; in test [1] (setting [12]) it was -14.2% and 16.4%.

For the origin of these results see PubChem BioAssay (NCATS).
